# Laboratory results reported in PubChem BioAssay AID1508601 (ICCB-Longwood Screening Facility, Harvard Medical School, 2020).
# In all, about 5,700 compounds went through this assay and about 85 (1%) were called active. Cut-off read from the data, not from the text of the source: active = p53-positive nuclei above about 36% (passing the limit was not always enough); inactive = the rest. Only a selection was taken, and actives are over-represented in it overall.
# Key:
# [1] = p53 stabilisation in HPV-positive human cells, imaging, p53-positive nuclei imaging, 24 h, 48 h (AID 1508601); conditions: 24/48 h
# [2] = molecular target: Cellular tumor antigen p53 (Homo sapiens) (UniProt P04637); assay: as above; conditions: 24/48 h, stronger effect = higher value
# Chain of Cellular tumor antigen p53 (Homo sapiens) (P04637 whole entry, looked up): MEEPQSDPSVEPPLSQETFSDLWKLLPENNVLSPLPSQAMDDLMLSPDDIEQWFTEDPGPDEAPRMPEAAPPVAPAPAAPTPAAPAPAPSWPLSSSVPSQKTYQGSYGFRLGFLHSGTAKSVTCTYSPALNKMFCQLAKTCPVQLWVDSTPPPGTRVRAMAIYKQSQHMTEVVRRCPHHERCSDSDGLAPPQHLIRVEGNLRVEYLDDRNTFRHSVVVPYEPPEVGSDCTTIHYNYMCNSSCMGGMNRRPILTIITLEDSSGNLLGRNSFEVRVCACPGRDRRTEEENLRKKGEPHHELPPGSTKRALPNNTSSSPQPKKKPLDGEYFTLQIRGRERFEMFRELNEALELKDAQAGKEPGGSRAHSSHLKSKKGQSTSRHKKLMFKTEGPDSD
# [3] = measured here: cell number at 24 h, Library stock concentration: 3.33 mM
# [4] = measured here: cell number at 24 h, Library stock concentration: 10 mM
# [5] = measured here: cell number at 48 h, Library stock concentration: 3.33 mM
# [6] = measured here: cell number at 48 h, Library stock concentration: 10 mM
# [7] = Library stock concentration: 3.33 mM
# [8] = Library stock concentration: 10 mM
# [9] = measured here: p53 positive nuclei at 24 h, Library stock concentration: 3.33 mM
# [10] = measured here: p53 positive nuclei at 24 h, Library stock concentration: 10 mM
# [11] = measured here: cell number at 24 h, concentration not given here
# [12] = measured here: cell number at 48 h, concentration not given here
# [13] = measured here: p53 positive nuclei at 24 h, concentration not given here
smiles,measurement,setting,value
OC(c1cc(C(F)(F)F)nc2c(C(F)(F)F)cccc12)[C@H]1CCCCN1 (some centres not stated),"nuclei count, normalised","[1]; measured here: cell number at 24 h, Library stock concentration: 500 nM",110%
same,"nuclei count, normalised","[1]; measured here: cell number at 24 h, Library stock concentration: 1.5 uM",109%
same,"nuclei count, normalised","[1]; measured here: cell number at 24 h, Library stock concentration: 4.6 uM",109%
same,"nuclei count, normalised","[1]; measured here: cell number at 24 h, Library stock concentration: 13.7 uM",101%
same,"nuclei count, normalised","[1]; measured here: cell number at 24 h, Library stock concentration: 41 uM",117%
same,"nuclei count, normalised","[1]; measured here: cell number at 24 h, Library stock concentration: 123 uM",109%
same,"nuclei count, normalised","[1]; measured here: cell number at 24 h, Library stock concentration: 370 uM",109%
same,"nuclei count, normalised","[1]; measured here: cell number at 24 h, Library stock concentration: 1.111 mM",110%
same,"nuclei count, normalised",[1]; [3],95.3%
same,"nuclei count, normalised","[1]; measured here: cell number at 24 h, Library stock concentration: 3.333 mM",112%
same,"nuclei count, normalised",[1]; [4],86.2%
same,"nuclei count, normalised","[1]; measured here: cell number at 48 h, Library stock concentration: 500 nM",105%
same,"nuclei count, normalised","[1]; measured here: cell number at 48 h, Library stock concentration: 1.5 uM",105%
same,"nuclei count, normalised","[1]; measured here: cell number at 48 h, Library stock concentration: 4.6 uM",112%
same,"nuclei count, normalised","[1]; measured here: cell number at 48 h, Library stock concentration: 13.7 uM",103%
same,"nuclei count, normalised","[1]; measured here: cell number at 48 h, Library stock concentration: 41 uM",120%
same,"nuclei count, normalised","[1]; measured here: cell number at 48 h, Library stock concentration: 123 uM",113%
same,"nuclei count, normalised","[1]; measured here: cell number at 48 h, Library stock concentration: 370 uM",110%
same,"nuclei count, normalised","[1]; measured here: cell number at 48 h, Library stock concentration: 1.111 mM",113%
same,"nuclei count, normalised",[1]; [5],94.9%
same,"nuclei count, normalised","[1]; measured here: cell number at 48 h, Library stock concentration: 3.333 mM",116%
same,"nuclei count, normalised",[1]; [6],99.6%
same,"p53-positive nuclei, normalised",[2]; Library stock concentration: 500 nM,-0.00517% (inactive)
same,"p53-positive nuclei, normalised",[2]; Library stock concentration: 1.5 uM,-0.125% (inactive)
same,"p53-positive nuclei, normalised",[2]; Library stock concentration: 4.6 uM,0.0484% (inactive)
same,"p53-positive nuclei, normalised",[2]; Library stock concentration: 13.7 uM,-0.00344% (inactive)
same,"p53-positive nuclei, normalised",[2]; Library stock concentration: 41 uM,-0.185% (inactive)
same,"p53-positive nuclei, normalised",[2]; Library stock concentration: 123 uM,-0.102% (inactive)
same,"p53-positive nuclei, normalised",[2]; Library stock concentration: 370 uM,-0.0936% (inactive)
same,"p53-positive nuclei, normalised",[2]; Library stock concentration: 1.111 mM,-0.065% (inactive)
same,"p53-positive nuclei, normalised",[2]; [7],4.69% (inactive)
same,"p53-positive nuclei, normalised",[2]; Library stock concentration: 3.333 mM,-0.144% (inactive)
same,"p53-positive nuclei, normalised",[2]; [8],1.04% (inactive)
same,"p53-positive nuclei, normalised","[2]; measured here: p53 positive nuclei at 24 h, Library stock concentration: 500 nM",0.0755%
same,"p53-positive nuclei, normalised","[2]; measured here: p53 positive nuclei at 24 h, Library stock concentration: 1.5 uM",-0.239%
same,"p53-positive nuclei, normalised","[2]; measured here: p53 positive nuclei at 24 h, Library stock concentration: 4.6 uM",-0.0294%
same,"p53-positive nuclei, normalised","[2]; measured here: p53 positive nuclei at 24 h, Library stock concentration: 13.7 uM",-0.185%
same,"p53-positive nuclei, normalised","[2]; measured here: p53 positive nuclei at 24 h, Library stock concentration: 41 uM",-0.239%
same,"p53-positive nuclei, normalised","[2]; measured here: p53 positive nuclei at 24 h, Library stock concentration: 123 uM",-0.134%
same,"p53-positive nuclei, normalised","[2]; measured here: p53 positive nuclei at 24 h, Library stock concentration: 370 uM",-0.187%
same,"p53-positive nuclei, normalised","[2]; measured here: p53 positive nuclei at 24 h, Library stock concentration: 1.111 mM",-0.0384%
same,"p53-positive nuclei, normalised",[2]; [9],2.85%
same,"p53-positive nuclei, normalised","[2]; measured here: p53 positive nuclei at 24 h, Library stock concentration: 3.333 mM",-0.036%
same,"p53-positive nuclei, normalised",[2]; [10],1.37%
COC(=O)C1C(O)CC[C@H]2CN3CCc4c([nH]c5ccccc45)[C@@H]3C[C@H]12 (some centres not stated),"nuclei count, normalised",[1]; [3],104%
same,"nuclei count, normalised",[1]; [5],106%
same,"p53-positive nuclei, normalised",[2]; [7],-0.11% (inactive)
same,"p53-positive nuclei, normalised",[2]; [9],-0.356%
CCCCCCCCCCCCCCP(=O)(O)O,"nuclei count, normalised",[1]; [11],105%
same,"nuclei count, normalised",[1]; [12],107%
same,"p53-positive nuclei, normalised",[2]; concentration not given here,-0.0194% (inactive)
same,"p53-positive nuclei, normalised",[2]; [13],-0.0488%
COc1ccc(N(C(=O)Nc2c(C)cccc2C)c2cc(Nc3ccc(N4CCN(C)CC4)cc3OC)ncn2)c(OC)c1,"nuclei count, normalised","[1]; measured here: cell number at 24 h, Library stock concentration: 80 uM",104%
same,"nuclei count, normalised","[1]; measured here: cell number at 24 h, Library stock concentration: 400 uM",93.8%
same,"nuclei count, normalised","[1]; measured here: cell number at 24 h, Library stock concentration: 2 mM",82.3%
same,"nuclei count, normalised",[1]; [4],66%
same,"nuclei count, normalised","[1]; measured here: cell number at 48 h, Library stock concentration: 80 uM",104%
same,"nuclei count, normalised","[1]; measured here: cell number at 48 h, Library stock concentration: 400 uM",90.4%
same,"nuclei count, normalised","[1]; measured here: cell number at 48 h, Library stock concentration: 2 mM",64.8%
same,"nuclei count, normalised",[1]; [6],66.4%
same,"p53-positive nuclei, normalised",[2]; Library stock concentration: 80 uM,-0.0182% (inactive)
same,"p53-positive nuclei, normalised",[2]; Library stock concentration: 400 uM,-0.151% (inactive)
same,"p53-positive nuclei, normalised",[2]; Library stock concentration: 2 mM,-0.0629% (inactive)
same,"p53-positive nuclei, normalised",[2]; [8],0.104% (inactive)
same,"p53-positive nuclei, normalised","[2]; measured here: p53 positive nuclei at 24 h, Library stock concentration: 80 uM",-0.103%
same,"p53-positive nuclei, normalised","[2]; measured here: p53 positive nuclei at 24 h, Library stock concentration: 400 uM",-0.0385%
same,"p53-positive nuclei, normalised","[2]; measured here: p53 positive nuclei at 24 h, Library stock concentration: 2 mM",-0.0916%
same,"p53-positive nuclei, normalised",[2]; [10],-0.0741%
COc1cc(C(=O)NCc2ccc(OCCN(C)C)cc2)cc(OC)c1OC,"nuclei count, normalised",[1]; [11],106%
same,"nuclei count, normalised",[1]; [12],102%
same,"p53-positive nuclei, normalised",[2]; concentration not given here,-0.214% (inactive)
same,"p53-positive nuclei, normalised",[2]; [13],-0.0679%
CN(C)Cc1c(C(=O)NCCOc2ccc(C(=O)NO)cc2)oc2ccccc12,"nuclei count, normalised",[1]; [3],40%
same,"nuclei count, normalised",[1]; [5],23.5%
same,"p53-positive nuclei, normalised",[2]; [7],74.6% (active)
same,"p53-positive nuclei, normalised",[2]; [9],61.4%
Cc1cc(C)c(N(Cc2ccccc2)S(=O)(=O)c2ccc(OCCNC(=O)c3cc4ccccc4o3)cc2)c(C(=O)NO)c1,"nuclei count, normalised","[1]; measured here: cell number at 24 h, Library stock concentration: 46 uM",106%
same,"nuclei count, normalised","[1]; measured here: cell number at 24 h, Library stock concentration: 278 uM",102%
same,"nuclei count, normalised","[1]; measured here: cell number at 24 h, Library stock concentration: 1.67 mM",106%
same,"nuclei count, normalised",[1]; [4],108%
same,"nuclei count, normalised","[1]; measured here: cell number at 48 h, Library stock concentration: 46 uM",108%
same,"nuclei count, normalised","[1]; measured here: cell number at 48 h, Library stock concentration: 278 uM",104%
same,"nuclei count, normalised","[1]; measured here: cell number at 48 h, Library stock concentration: 1.67 mM",111%
same,"nuclei count, normalised",[1]; [6],119%
same,"p53-positive nuclei, normalised",[2]; Library stock concentration: 46 uM,-0.344% (inactive)
same,"p53-positive nuclei, normalised",[2]; Library stock concentration: 278 uM,-0.116% (inactive)
same,"p53-positive nuclei, normalised",[2]; Library stock concentration: 1.67 mM,-0.271% (inactive)
same,"p53-positive nuclei, normalised",[2]; [8],0.0163% (inactive)
same,"p53-positive nuclei, normalised","[2]; measured here: p53 positive nuclei at 24 h, Library stock concentration: 46 uM",-0.21%
same,"p53-positive nuclei, normalised","[2]; measured here: p53 positive nuclei at 24 h, Library stock concentration: 278 uM",-0.21%
same,"p53-positive nuclei, normalised","[2]; measured here: p53 positive nuclei at 24 h, Library stock concentration: 1.67 mM",-0.139%
same,"p53-positive nuclei, normalised",[2]; [10],-0.147%
